Holding throughout (assay): log2 fold change, soluble protein after heating vs DMSO (PISA); higher = thermal stabilisation; K562 lysate, 10 uM; active = over 0.2 and 3.5 SD of the protein, either way, in both replicates (recomputed)
Compound in one assay: Cc1cn(-c2cc(NC(=O)c3ccc(C)c(Nc4nccc(-c5cccnc5)n4)c3)cc(C(F)(F)F)c2)cn1 [nilotinib]
The method in brief: (§1)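 Soluble protein was defined as the supernatant remaining after 21,000xg for 90 min, following pooling of heated aliquots and adjustment to 0.5% NP-40 at 4°C. Before that, crude K562 extract at 1 mg/mL protein in PBS pH 7.4 with 1 mM MgCl2 was treated with 10 μM compound for 30 min and heated for 3 min across 48°C-58°C. Quantification used TMTpro 16plex LC-MS/MS with channel sums equalised, and values are log-two fold changes in thermal stability relative to solvent controls from duplicates.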

Compound in assay [1]: Cc1nc(Nc2n[nH]c3c2CN(C(=O)N[C@H](CN(C)C)c2ccccc2)C3(C)C)c2sccc2n1
Put shortly: as §1

Compound in another assay: Cc1nc(Nc2ncc(C(=O)Nc3c(C)cccc3Cl)s2)cc(N2CCN(CCO)CC2)n1 [dasatinib]
The method in brief:
as §1

Compound in assay [2]: Cc1ncc(-c2ccnc(Nc3ccc(S(C)(=O)=O)cc3)n2)n1C(C)C
The method in brief:
as §1

Compound in assay [3]: Cn1cc(-c2ccc3c(c2)CCN3C(=O)Cc2cccc(C(F)(F)F)c2)c2c(N)ncnc21
Put shortly: as §1

Compound in another assay: Cn1cc(CNCC2CCN(c3ncc(C(=O)NO)cn3)CC2)c2ccccc21 [quisinostat]
Put shortly: as §1

Compound in a further assay: Cn1cncc1[C@@](N)(c1ccc(Cl)cc1)c1ccc2c(c1)c(-c1cccc(Cl)c1)cc(=O)n2C [tipifarnib]
The method in brief: as §1

Compound in assay [4]: NC(=O)Nc1cc(-c2cccc(F)c2)sc1C(=O)N[C@H]1CCCNC1
The method in brief: as §1

Compound in assay [5]: NC(=O)c1cnc(N[C@@H]2CCCC[C@@H]2N)nc1Nc1cccc(-n2nccn2)c1
Put shortly:
as §1

Compound in assay [6]: NC1(c2ccc(-c3nc4ccn5c(=O)[nH]nc5c4cc3-c3ccccc3)cc2)CCC1
Put shortly:
as §1

Compound in assay [7]: NCC(=O)Nc1ccc(-n2nc(C(F)(F)F)cc2-c2ccc3c(ccc4ccccc43)c2)cc1
The method in brief:
as §1

Compound in a further assay: O=C(CCCCCCC(=O)Nc1ccccc1)NO [vorinostat]
Put shortly: as §1

Compound in the next assay: O=C(O)c1ccc2c(c1)nc(Nc1cccc(Cl)c1)c1ccncc12 [silmitasertib]
The method in brief: as §1

Compound in assay [8]: O=C1NC(=O)C(c2cnc3ccccn23)=C1c1cn2c3c(cc(F)cc13)CN(C(=O)N1CCCCC1)CC2
Put shortly:
as §1

Compound in the next assay: c1cn2cc(-c3ccc4cn[nH]c4c3)nc(Nc3ccc(N4CCOCC4)cc3)c2n1 [entospletinib]
The method in brief: as §1

The full data set covers some 8,800 targets. This sample favours those with a hit. About 0.5% of all pairs of compound and target were hits. Values without a mark were called inactive.

Chain of UniProt Q8TAG9 (Q8TAG9 whole entry, looked up): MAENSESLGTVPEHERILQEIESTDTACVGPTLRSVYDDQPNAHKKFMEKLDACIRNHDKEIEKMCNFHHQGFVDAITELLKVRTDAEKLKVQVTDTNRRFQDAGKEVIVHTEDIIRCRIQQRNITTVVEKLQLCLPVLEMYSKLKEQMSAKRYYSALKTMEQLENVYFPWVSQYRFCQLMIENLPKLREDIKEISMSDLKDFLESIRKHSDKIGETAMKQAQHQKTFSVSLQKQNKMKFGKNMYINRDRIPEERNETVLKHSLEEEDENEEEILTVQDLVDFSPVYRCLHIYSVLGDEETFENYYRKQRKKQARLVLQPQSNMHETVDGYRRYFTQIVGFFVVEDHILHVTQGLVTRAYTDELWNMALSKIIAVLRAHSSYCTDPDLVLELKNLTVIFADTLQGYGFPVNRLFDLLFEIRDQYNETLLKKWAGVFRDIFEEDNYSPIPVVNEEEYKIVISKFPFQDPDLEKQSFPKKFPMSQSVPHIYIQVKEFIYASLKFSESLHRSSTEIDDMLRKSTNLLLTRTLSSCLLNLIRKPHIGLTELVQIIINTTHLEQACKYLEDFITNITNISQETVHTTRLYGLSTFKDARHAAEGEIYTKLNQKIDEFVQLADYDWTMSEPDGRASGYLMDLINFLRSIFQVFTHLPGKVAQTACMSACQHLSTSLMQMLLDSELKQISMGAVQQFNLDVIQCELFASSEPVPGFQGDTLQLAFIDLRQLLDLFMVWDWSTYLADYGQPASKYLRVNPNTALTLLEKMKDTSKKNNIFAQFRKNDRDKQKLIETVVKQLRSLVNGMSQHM
Chain of UniProt Q9NZC3 (Q9NZC3 whole entry, looked up): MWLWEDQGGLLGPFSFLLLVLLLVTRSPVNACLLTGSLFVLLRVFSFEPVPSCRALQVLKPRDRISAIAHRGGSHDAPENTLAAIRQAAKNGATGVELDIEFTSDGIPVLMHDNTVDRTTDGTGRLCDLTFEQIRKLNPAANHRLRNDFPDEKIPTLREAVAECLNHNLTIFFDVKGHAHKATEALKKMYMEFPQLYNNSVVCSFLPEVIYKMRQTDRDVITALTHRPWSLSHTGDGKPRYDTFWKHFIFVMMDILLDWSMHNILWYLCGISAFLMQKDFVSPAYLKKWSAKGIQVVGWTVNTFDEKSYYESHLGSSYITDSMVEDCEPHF
Chain of UniProt P02774 (P02774 whole entry, looked up): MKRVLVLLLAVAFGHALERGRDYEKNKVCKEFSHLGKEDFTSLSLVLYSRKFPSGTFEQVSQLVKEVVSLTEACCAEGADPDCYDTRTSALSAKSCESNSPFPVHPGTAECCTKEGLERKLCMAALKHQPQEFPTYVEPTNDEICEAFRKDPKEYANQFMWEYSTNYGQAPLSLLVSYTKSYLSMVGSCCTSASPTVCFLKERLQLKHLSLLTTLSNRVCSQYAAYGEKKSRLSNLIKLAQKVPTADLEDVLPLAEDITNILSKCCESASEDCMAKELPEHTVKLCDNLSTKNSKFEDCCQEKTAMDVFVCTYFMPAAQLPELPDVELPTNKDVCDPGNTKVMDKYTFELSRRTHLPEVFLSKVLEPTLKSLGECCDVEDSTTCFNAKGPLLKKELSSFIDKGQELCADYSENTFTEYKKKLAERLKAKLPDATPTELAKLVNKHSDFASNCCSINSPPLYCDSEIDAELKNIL
Chain of UniProt Q14153 (Q14153 whole entry, looked up): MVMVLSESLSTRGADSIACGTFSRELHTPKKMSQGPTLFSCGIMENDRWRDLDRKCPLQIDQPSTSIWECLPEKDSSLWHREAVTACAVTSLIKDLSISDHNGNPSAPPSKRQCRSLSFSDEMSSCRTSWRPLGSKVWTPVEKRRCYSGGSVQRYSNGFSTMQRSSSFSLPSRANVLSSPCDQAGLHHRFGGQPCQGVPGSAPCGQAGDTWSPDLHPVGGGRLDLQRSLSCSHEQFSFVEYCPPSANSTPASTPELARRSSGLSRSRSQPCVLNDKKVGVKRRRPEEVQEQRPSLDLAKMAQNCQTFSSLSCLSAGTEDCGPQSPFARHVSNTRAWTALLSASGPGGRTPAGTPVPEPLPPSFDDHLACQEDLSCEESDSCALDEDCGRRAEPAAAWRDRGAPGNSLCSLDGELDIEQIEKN
Chain of UniProt Q9HCG7 (Q9HCG7 whole entry, looked up): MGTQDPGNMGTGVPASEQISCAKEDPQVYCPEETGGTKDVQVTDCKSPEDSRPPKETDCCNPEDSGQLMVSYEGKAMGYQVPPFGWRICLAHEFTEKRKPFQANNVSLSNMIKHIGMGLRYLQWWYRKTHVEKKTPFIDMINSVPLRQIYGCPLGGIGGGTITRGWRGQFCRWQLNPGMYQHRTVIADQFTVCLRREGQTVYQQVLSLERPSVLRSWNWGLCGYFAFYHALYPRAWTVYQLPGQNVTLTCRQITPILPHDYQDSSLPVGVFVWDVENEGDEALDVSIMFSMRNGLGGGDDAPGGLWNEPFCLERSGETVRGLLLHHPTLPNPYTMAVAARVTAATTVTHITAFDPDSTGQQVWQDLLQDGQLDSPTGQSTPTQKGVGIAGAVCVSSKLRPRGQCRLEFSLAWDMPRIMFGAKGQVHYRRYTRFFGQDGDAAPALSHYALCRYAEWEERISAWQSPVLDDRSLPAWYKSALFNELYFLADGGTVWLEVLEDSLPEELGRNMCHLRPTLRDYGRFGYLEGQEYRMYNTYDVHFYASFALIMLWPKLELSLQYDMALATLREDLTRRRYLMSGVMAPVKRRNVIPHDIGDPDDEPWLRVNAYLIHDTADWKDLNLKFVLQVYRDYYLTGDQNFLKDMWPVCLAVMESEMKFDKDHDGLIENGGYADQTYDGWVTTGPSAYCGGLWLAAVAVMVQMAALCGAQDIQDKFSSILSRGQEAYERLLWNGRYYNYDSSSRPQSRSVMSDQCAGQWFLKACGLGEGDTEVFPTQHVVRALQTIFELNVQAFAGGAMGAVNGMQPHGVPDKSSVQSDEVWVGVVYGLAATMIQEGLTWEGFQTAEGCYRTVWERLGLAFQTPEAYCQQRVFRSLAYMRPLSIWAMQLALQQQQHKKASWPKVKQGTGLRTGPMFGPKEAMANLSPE
Chain of UniProt Q9NRY5 (Q9NRY5 whole entry, looked up): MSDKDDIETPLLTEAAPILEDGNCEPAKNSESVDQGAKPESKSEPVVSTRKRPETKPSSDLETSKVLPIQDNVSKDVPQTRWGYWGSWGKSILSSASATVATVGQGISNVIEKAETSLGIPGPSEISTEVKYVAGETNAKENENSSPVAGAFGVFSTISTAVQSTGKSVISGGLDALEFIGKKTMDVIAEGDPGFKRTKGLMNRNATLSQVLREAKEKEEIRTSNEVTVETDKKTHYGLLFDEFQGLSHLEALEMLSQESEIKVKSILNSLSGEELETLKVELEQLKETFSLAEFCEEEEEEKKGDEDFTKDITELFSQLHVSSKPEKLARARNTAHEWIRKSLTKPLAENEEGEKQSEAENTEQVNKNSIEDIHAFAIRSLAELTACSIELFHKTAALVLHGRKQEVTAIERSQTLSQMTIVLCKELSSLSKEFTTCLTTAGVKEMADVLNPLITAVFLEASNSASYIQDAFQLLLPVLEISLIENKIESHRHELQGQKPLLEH
Chain of UniProt Q9UBQ6 (Q9UBQ6 whole entry, looked up): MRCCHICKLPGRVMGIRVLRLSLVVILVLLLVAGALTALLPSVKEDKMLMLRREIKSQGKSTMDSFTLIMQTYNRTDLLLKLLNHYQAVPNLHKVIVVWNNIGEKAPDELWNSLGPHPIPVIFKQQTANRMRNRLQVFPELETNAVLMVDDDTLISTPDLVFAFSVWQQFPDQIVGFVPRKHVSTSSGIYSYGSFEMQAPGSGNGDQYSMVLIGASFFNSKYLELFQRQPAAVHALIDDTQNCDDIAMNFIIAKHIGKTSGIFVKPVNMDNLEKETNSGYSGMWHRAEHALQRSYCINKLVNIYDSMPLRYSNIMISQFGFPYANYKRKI
Chain of UniProt Q9UET6 (Q9UET6 whole entry, looked up): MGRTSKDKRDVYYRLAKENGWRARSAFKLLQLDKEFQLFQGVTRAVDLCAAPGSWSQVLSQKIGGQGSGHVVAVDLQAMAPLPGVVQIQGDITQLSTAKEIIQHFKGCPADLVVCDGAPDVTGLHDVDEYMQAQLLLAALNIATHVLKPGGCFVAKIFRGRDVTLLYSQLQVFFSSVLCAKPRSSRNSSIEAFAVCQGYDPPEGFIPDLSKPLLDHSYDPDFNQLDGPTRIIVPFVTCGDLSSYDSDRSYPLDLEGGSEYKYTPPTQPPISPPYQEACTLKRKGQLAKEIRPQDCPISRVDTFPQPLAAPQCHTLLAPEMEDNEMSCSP

With EXOC6 (UniProt Q8TAG9), the log2 fold change with nilotinib was -0.002; in assay [1], 0.01; with dasatinib, -0.063; in assay [2] it was 0.022; in assay [3] it was 0.064; with quisinostat, -0.023. In addition, the log2 fold change is -0.044 with tipifarnib; 0.068 in assay [4]; 0.024 in [5]; -0.064 in assay [6]; -0.074 in assay [7]; -0.301 (active) with vorinostat. Further, the log2 fold change is 0.057 with silmitasertib, -0.006 in [8] and 0.021 with entospletinib.

Turning to DST (UniProt Q03001), the log2 fold change is -0.002 in the assay with nilotinib; -0.035 in assay [1]; -0.023 with dasatinib; 0.045 in assay [2]; -0.06 in [3]; -0.118 with quisinostat. Moreover, the log2 fold change in the assay with tipifarnib was 0.069; in [4] it was 0.022; in assay [5], 0.027; in assay [6], -0.107; in assay [7], 0.262; with vorinostat, -0.035. Moreover, the log2 fold change in the assay with silmitasertib is -0.02; in [8], 0.01; with entospletinib it was -0.03.

As for EXTL2 (UniProt Q9UBQ6), the log2 fold change was 0.07 with nilotinib; -0.085 in assay [1]; 0.127 in the assay with dasatinib; 0.081 in assay [2]; 0.13 in [3]; -0.146 with quisinostat. Besides, the log2 fold change with tipifarnib was 0.017; in [4], 0.035; in [5], -0.068; in assay [6], 0.003; in assay [7] it was -0.171; with vorinostat, 0.189. Further, the log2 fold change in the assay with silmitasertib is -0.053; in [8], 0.01; in the assay with entospletinib it was -0.036.

Take FAM114A2 (UniProt Q9NRY5): the log2 fold change in the assay with nilotinib was 0.152; in [1], 0.053; with dasatinib, -0.028; in [2], 0.031; in [3] it was 0.002; in the assay with quisinostat it was 0.02. The log2 fold change with tipifarnib was -0.231; in [4] it was 0; in assay [5] it was 0.009; in assay [6], -0.071; in assay [7], -0.056; in the assay with vorinostat, 0.262. Besides, the log2 fold change in the assay with silmitasertib is -0.015; in [8] it was -0.034; with entospletinib it was 0.

For FTSJ1 isoform 2 (UniProt Q9UET6), the log2 fold change in assay [5] is -0.019; in [7], -0.109; in the assay with entospletinib, 0.047.

Regarding GAA (UniProt P10253), the log2 fold change was 0.058 in the assay with nilotinib; 0.115 in [1]; 0.267 in assay [2]; 0.024 with quisinostat; -0.336 with tipifarnib; 0.007 in [4]. The log2 fold change in assay [5] is -0.014; in assay [6], -0.003; in assay [7], -0.038; with vorinostat, -0.176; with silmitasertib, -0.092; in [8], -0.056. Also, the log2 fold change with entospletinib was 0.068.

Consider GDE1 (UniProt Q9NZC3), for which the log2 fold change was 0.012 in the assay with dasatinib; -0.012 in assay [3]; 0.085 with quisinostat; 0.029 in assay [4]; -0.02 in assay [5]; -0.022 in assay [6]. The log2 fold change with vorinostat was -0.007; with silmitasertib it was 0.006; in assay [8], 0.04; in the assay with entospletinib, -0.162.

For the target GC isoform 3 (UniProt P02774), the log2 fold change with dasatinib was 0.044; in [3] it was -0.114; with quisinostat it was 0.175; in assay [4] it was -0.076; in assay [7], -0.058; in assay [8], 0.076. The log2 fold change in the assay with entospletinib is -0.053.

Take DST isoform 3 (UniProt Q03001): the log2 fold change in assay [6] was -0.071; with vorinostat, -0.041; with silmitasertib, 0.087; with entospletinib, -0.004.

Regarding FAT2 (UniProt Q9NYQ8), the log2 fold change with nilotinib is -0.086; in [1], 0.086; in assay [2], 0.014; with quisinostat, -0.978 (active); with tipifarnib it was -0.028; in assay [4], 0.36. Moreover, the log2 fold change in assay [5] was 0.025; in assay [6], -0.087; in assay [7], 0.393; in the assay with vorinostat it was 0.001; with silmitasertib, 0.098; in assay [8], 0.178. Also, the log2 fold change in the assay with entospletinib is 0.162.

For the target FAM53B (UniProt Q14153), the log2 fold change with nilotinib was 0.015; in assay [1] it was 0.013; in the assay with dasatinib, 0.036; in assay [2] it was 0.004; in assay [3] it was 0.14; with quisinostat, -0.078. The log2 fold change in the assay with tipifarnib is -0.013; in assay [4] it was 0.093; in [6], 0.042; in [7], 0.056; with vorinostat it was -0.06; in the assay with silmitasertib, 0.049. Further, the log2 fold change in assay [8] was 0.02; with entospletinib, -0.003.

Consider GART (UniProt C9JZG2), for which the log2 fold change with nilotinib was -0.085; in assay [1], -0.033; in assay [2], 0.042; in the assay with quisinostat, -0.373; with tipifarnib, -0.101; in [4] it was -0.02. Moreover, the log2 fold change in assay [5] was 0.139; in assay [8] it was -0.069; in the assay with entospletinib it was 0.037.

GBA2 (UniProt Q9HCG7): the log2 fold change with nilotinib was -0.063; in [1] it was 0.114; with dasatinib, 0.059; in assay [2], -0.079; in [3] it was 0.034; with quisinostat it was -0.101. Besides, the log2 fold change with tipifarnib is -0.213; in [4], 0.023; in assay [5] it was 0.058; in assay [6] it was -0.074; with vorinostat it was -0.089; with silmitasertib, -0.004. Further, the log2 fold change is -0.091 in assay [8] and -0.102 with entospletinib.

The values above are taken from the supplement of paper PMC10849652.
